The results in this text go back to PubChem BioAssay (Tox21).

Experiment [1] is described as follows: qHTS RealTime-Glo MT Cell Viability Assay in HepG2 cells - 40 hour (AID 1224870). Further: nearly all actives have a fitted effect of over 50% in size. Summed up:
(§1)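 HepG2 cells mixed with RealTime-Glo MT reagents (NanoLuc plus cell-permeant prosubstrate) were seeded at 600 cells/well, incubated 5 h at 37 C/5% CO2, then pinned with compounds in DMSO; nonlytic luminescence tracked viability during 40 h treatment.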

The nature of experiment [2]: A CellTox Green Cytotoxicity Assay to monitor cytotoxicity in HEK293 cells - 40 hour (AID 1224871). Further: nearly all actives have a fitted effect of over 45% in size. The method, boiled down:
(§2)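 Homogeneous no-lysis format: HEK293 cell suspension mixed with CellTox Green reagent, seeded, incubated 5 h at 37 C/5% CO2, then dosed by pintool with compound in DMSO.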

Experiment [3] in a line: qHTS RealTime-Glo MT Cell Viability Assay in HEK293 cells - 16 hour (AID 1224872). Further: nearly all actives have a fitted effect of over 50% in size. Further: potency means the concentration at half of the fitted maximal effect. Summed up: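 Nonlytic real-time viability readout: viable cells convert prosubstrate to NanoLuc substrate, giving luminescence proportional to live cell number. HEK293, 600 cells/well, compound added after 5 h, continuous culture at 37 C.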
Experiment [4] in a line: qHTS RealTime-Glo MT Cell Viability Assay in HepG2 cells - 8 hour (AID 1224873). Further: nearly all actives have a fitted effect of over 55% in size. The method, boiled down: as §1
Experiment [5] in a line: qHTS RealTime-Glo MT Cell Viability Assay in HEK293 cells - 40 hour (AID 1224874). Further: nearly all actives have a fitted effect of over 50% in size. Further: potency means the concentration at half of the fitted maximal effect. Conditions: RealTime-Glo luminescence; max response: active compounds read low. The method, boiled down:
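Measured as luminescence from the same continuously cultured HEK293 wells at successive time points (0, 8, 16, 24, 32, 40 h) after compound addition. Reagent present from seeding; dosing at 5 h; incubation 37 C.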

Experiment [6] can be described thus: A CellTox Green Cytotoxicity Assay to monitor cytotoxicity in HEK293 cells - 24 hour (AID 1224875). Further: series mostly up to about 77 µM; nearly all actives have a fitted effect of over 45% in size. Summed up:
as §2

Experiment [7] is described as follows: A CellTox Green Cytotoxicity Assay to monitor cytotoxicity in HepG2 cells - 16 hour (AID 1224876). Further: nearly all actives have a fitted effect of over 45% in size. Summed up: (§3)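 Fluorescent DNA-binding dye, 600 HepG2 cells/well, 5 h preincubation then compound in DMSO; same plates read at 0–40 h, 37 C.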
The nature of experiment [8]: qHTS RealTime-Glo MT Cell Viability Assay in HepG2 cells - 32 hour (AID 1224877). Further: nearly all actives have a fitted effect of over 55% in size. Summed up: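 Luminescence read-out: viable HepG2 cells reduce a prosubstrate to a NanoLuc substrate, giving a signal proportional to live cell number. Reads taken at 0, 8, 16, 24, 32 and 40 h of compound exposure at 37 C.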
Experiment [9] is described as follows: A CellTox Green Cytotoxicity Assay to monitor cytotoxicity in HepG2 cells - 24 hour (AID 1224878). Further: nearly all actives have a fitted effect of over 45% in size. The method, boiled down: as §3
Experiment [10] in a line: A CellTox Green Cytotoxicity Assay to monitor cytotoxicity in HepG2 cells - 40 hour (AID 1224879). Further: nearly all actives have a fitted effect of over 40% in size. The method, boiled down: as §3

Several values for one entry are separate records, joined by “and”; a condition that tells them apart may be missing. Identical values can stand only once. Inconclusive results are not listed. A number with no mark means an inactive call. Activity calls are given as the source filed them. The call rests on the fitted dose curve; in most records, active means well fitted curve in the direction sought with a large enough effect in the repeat runs; inconclusive means weak or mixed curves; inactive means no such curve, though single readings can be large; an effect the other way counts as inactive or inconclusive.
On the % scale 0 is the no-effect control and ±100 the full control effect.

Turning to `c1ccc2ccccc2c1`, the Potency entry in experiment [1], in [2], in experiment [3], in experiment [4], in experiment [6] and in experiment [7] was “inactive” throughout. The Potency entry in [8] and in experiment [9] was “inactive” each time. Besides, the max response in experiment [5] is 0.777% and 7.95%.

For `CC1=C(CC(=O)O)c2cc(F)ccc2/C1=C\c1ccc(S(C)=O)cc1` (configuration not stated), the Potency entry in experiment [1], in [2], in experiment [3], in experiment [4], in [6] and in [7] was “inactive” throughout. The Potency result in experiment [8] and in [9] was “inactive” throughout. For the same compound, the max response in experiment [5] was 14% and 12.3%.

Turning to `CCCCCC/C=C/CCCCCCCC(=O)O`, the Potency result in experiment [1], in [2], in [3], in [4], in experiment [6] and in [7] was “inactive” each time. Besides, the Potency result in [8], in experiment [9] and in [10] was “inactive” each time. In addition, the max response in [5] was 2.68% and -1.87%.

As to `O=S(=O)(O)CCS`, the Potency entry in [1], in [2], in experiment [3], in experiment [4], in experiment [6] and in experiment [7] was “inactive” in each case. For the same compound, the Potency result in [8] and in [9] was “inactive” throughout. Further, in [5], the max response was 0.917% and -2.58%.

Consider `O=C1N=C(O)CN1/N=C/c1ccc(-c2ccc([N+](=O)[O-])cc2)o1`, for which the Potency entry in experiment [1], in experiment [2], in experiment [3], in experiment [4], in experiment [6] and in experiment [7] was “inactive” each time. Moreover, the Potency entry in experiment [8] and in experiment [9] was “inactive” each time. In experiment [5], the max response was -2.04%.

Turning to `COCC(=O)O`, the Potency result in experiment [1], in [2], in [3], in [4], in experiment [6] and in experiment [7] was “inactive” throughout. Further, the Potency entry in experiment [8], in experiment [9] and in experiment [10] was “inactive” throughout. Besides, the max response in experiment [5] is 0.194% and 4.44%.

Turning to `CC1Cc2ccccc2N1NC(=O)c1ccc(Cl)c(S(N)(=O)=O)c1` (configuration not stated), the Potency result in experiment [1], in experiment [2], in [3], in experiment [4], in experiment [6] and in [7] was “inactive” each time. The Potency result in experiment [8], in experiment [9] and in [10] was “inactive” each time. Also, in [5], the max response is 3.11% and -9.79%.

For the compound `CCCCCCCCCCCCOCC1CO1` (configuration not stated), the Potency result in experiment [1], in experiment [2], in experiment [3], in experiment [4], in experiment [6] and in experiment [7] was “inactive” each time. Besides, the Potency entry in [8] and in experiment [9] was “inactive” each time. Besides, the max response in experiment [5] is -10.9% and -25.4%.

Turning to `OCC1CCCO1` (configuration not stated), the Potency entry in experiment [1], in experiment [2], in experiment [3], in experiment [4], in experiment [6] and in experiment [7] was “inactive” throughout. The Potency entry in [8], in experiment [9] and in experiment [10] was “inactive” in each case. Moreover, in [5], the max response is 1.79% and -10.7%.

In the case of `Cc1cc(Cc2ccc(N)c(C)c2)ccc1N`, the Potency entry in experiment [1], in experiment [2], in experiment [3], in experiment [4], in experiment [6] and in experiment [7] was “inactive” throughout. The Potency entry in experiment [8], in experiment [9] and in experiment [10] was “inactive” throughout. In experiment [5], the max response was -20.5% and -29%.

Regarding `Clc1ccc(Cl)c(Cl)c1Cl`, the Potency result in experiment [1], in experiment [2], in experiment [3], in [4], in experiment [6] and in experiment [7] was “inactive” in each case. The Potency result in [8], in [9] and in experiment [10] was “inactive” in each case. The max response in experiment [5] was 0.667% and -4.21%.

As to `Cc1ccc(C)c(C)c1`, the Potency entry in experiment [1], in experiment [2], in [3], in [4], in experiment [6] and in experiment [7] was “inactive” throughout. In addition, the Potency entry in experiment [8], in experiment [9] and in experiment [10] was “inactive” in each case. The max response in experiment [5] is 7.97% and 2.35%.

`NC(=O)NNc1ccccc1`: the Potency result in experiment [1], in [2], in [3], in experiment [4], in [6] and in [7] was “inactive” throughout. Besides, the Potency result in experiment [8] and in experiment [9] was “inactive” in each case. Moreover, the max response in experiment [5] was 15.8% and 8.69%.

For the compound `Oc1ccc2ccccc2c1N=Nc1ccccc1`, the Potency entry in experiment [1], in experiment [2], in experiment [3], in [4], in experiment [6] and in [7] was “inactive” each time. In addition, the Potency entry in experiment [8] and in [9] was “inactive” in each case. The max response in experiment [5] was 32.3%.

As to `C=C1CC[C@H](O)CC1=C/C=C1\CCC[C@]2(C)[C@@H]([C@H](C)/C=C/[C@H](C)C(C)C)CC[C@@H]12`, the Potency result in experiment [1], in [2], in [4], in experiment [6], in [7] and in experiment [8] was “inactive” each time. Besides, the Potency entry in experiment [9] and in experiment [10] was “inactive” each time. In addition, the Potency in experiment [3] was 43.6 µM (active); in experiment [5], 48.5 µM (active) and 49 µM (active).

`O=C(Oc1ccccc1)c1ccc(O)cc1`: the Potency result in [1], in experiment [2], in experiment [3], in experiment [4], in experiment [6] and in experiment [7] was “inactive” in each case. Moreover, the Potency result in experiment [8], in experiment [9] and in experiment [10] was “inactive” throughout. Besides, the max response in experiment [5] is -21.6% and -15.5%.

For the compound `CNC[C@H](O)[C@@H](O)[C@H](O)[C@H](O)CO`, the Potency result in experiment [1], in experiment [2], in experiment [3], in experiment [4], in experiment [6] and in experiment [7] was “inactive” each time. For the same compound, the Potency entry in experiment [8], in experiment [9] and in experiment [10] was “inactive” each time. The max response in experiment [5] was 8.02% and 0.166%.

With `O=C(O)c1ccc([N+](=O)[O-])cc1`, the Potency result in experiment [1], in experiment [2], in [3], in experiment [4], in experiment [6] and in experiment [7] was “inactive” in each case. Moreover, the Potency result in experiment [8], in [9] and in experiment [10] was “inactive” throughout. The max response in [5] is 2.62% and 0.789%.

Take `O=S(=O)(O)c1cc(S(=O)(=O)O)c2c(N=Nc3ccccc3)c(O)ccc2c1`: the Potency entry in experiment [1], in [2], in experiment [3], in experiment [4], in [6] and in experiment [7] was “inactive” in each case. Also, the Potency entry in experiment [8] and in experiment [9] was “inactive” each time. Also, in experiment [5], the max response is -20.2%.
